In the supplement of paper PMC10849652:
About 7,900 targets were measured; listed, in parts, are those with a hit and a random draw of the rest. About 0.6% of all pairs of compound and target were hits. A number with no mark means an inactive call.

Experiments:
Assay in all cases: log2 fold change, soluble protein after heating vs DMSO (PISA); higher = thermal stabilisation; K562 cells, 10 uM, 30 min; active = over 0.2 and 3.5 SD of the protein, either way, in both replicates (recomputed)
erlotinib = compound: C#Cc1cccc(Nc2ncnc3cc(OCCOC)c(OCCOC)cc23)c1 [erlotinib]
How it was run: (§1)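 Values are thermal stability changes relative to control samples and are taken from duplicates. They are stated as log2 fold changes. Before quantification by TMTpro 16plex LC-MS/MS with equalised channel sums, K562 cells at 2×10^6 cells/mL were treated with 10 μM compound for 30 min, heated in aliquots for 3 min across 48°C-58°C, pooled, extracted in PBS with 0.5% NP-40 at 4°C, and centrifuged at 21,000xg for 90 min to give the soluble supernatant.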

[1] = compound: C/C(=N\NC(=O)C1=CC(=CC=C1)S(=O)(=O)N2CCOCC2)/C3=C(C=CC(=C3)Cl)O
How it was run: as §1

[2] = compound: C1=CC(=C(C=C1Cl)C2=NC3=NC=CN=C3C(=N2)NC4=CC=NC=C4)F
How it was run: as §1

[3] = compound: C1=CC(=CC=C1C2=NC3=C(N2)C=C(C=C3)C(=O)N)OC4=CC=C(C=C4)Cl
How it was run: as §1

[4] = compound: C1=CC2=C(C=CC(=C2)/C=C\3/C(=O)NC(=NCC4=CC=CS4)S3)N=C1
How it was run: as §1

[5] = compound: C1=CC2=NC=CN=C2C=C1/C=C/3\C(=O)NC(=O)S3
How it was run: as §1

[6] = compound: C1=CC=C(C=C1)C2=NC(=C(N2)C3=CC=NC=C3)C4=CC(=C(C=C4)Cl)O
How it was run: as §1

[7] = compound: C1=CC=C2C(=C1)C3=NNC4=CC=CC(=C43)C2=O
How it was run: as §1

[8] = compound: C1CCN(C1)C(=O)NC2=CC=CC(=C2)NC3=NC=C(C(=N3)NCCC4=CN=CN4)Br
How it was run: as §1

[9] = compound: C1CN(CCC1(CC2=CC=C(C=C2)Cl)N)C3=NC=NC4=C3C=CN4
How it was run: as §1

IRAK-1-4 Inhibitor I = compound: C1COCCN1CCN2C3=CC=CC=C3N=C2NC(=O)C4=CC(=CC=C4)[N+](=O)[O-] [IRAK-1-4 Inhibitor I]
How it was run: as §1

ibrutinib = compound: C=CC(=O)N1CCC[C@@H](n2nc(-c3ccc(Oc4ccccc4)cc3)c3c(N)ncnc32)C1 [ibrutinib]
How it was run: as §1

[10] = compound: CC(=O)c1cnc2ccc(-c3cc(Cl)c(O)c(Cl)c3)nc2c1N[C@H]1CC[C@H](CN(C)C)CC1
How it was run: as §1

ralimetinib = compound: CC(C)(C)Cn1c(N)nc2ccc(-c3[nH]c(C(C)(C)C)nc3-c3ccc(F)cc3)nc21 [ralimetinib]
How it was run: as §1

[11] = compound: CC(C)(O)CC(=O)NCCn1ccc2ncnc(Nc3ccc(Oc4cccc(C(F)(F)F)c4)c(Cl)c3)c21
How it was run: as §1

[12] = compound: CC(C)C1=C2N=C(C=C(N2N=C1)NCC3=CC=CC=C3)NCCCCCCN
How it was run: as §1

[13] = compound: CC(C)C[C@@H](C=O)NC(=O)[C@H](CC(C)C)NC(=O)[C@H](CC(C)C)NC(=O)OCc1ccccc1
How it was run: as §1

pinometostat = compound: CC(C)N(C[C@H]1O[C@@H](n2cnc3c(N)ncnc32)[C@H](O)[C@@H]1O)[C@H]1C[C@@H](CCc2nc3cc(C(C)(C)C)ccc3[nH]2)C1 [pinometostat]
How it was run: as §1

[14] = compound: CC1=C(C(CC(=O)N1)C2=CC=C(C=C2)C(F)(F)F)C(=O)NC3=C(C=C4C(=C3)C=NN4)F
How it was run: as §1

[15] = compound: CC1=C(C2=C(C=C1)C(=O)C3=CC=CC=C3N2CCCN)C
How it was run: as §1

Sequence of UniProt Q14457 (Q14457 whole entry, looked up): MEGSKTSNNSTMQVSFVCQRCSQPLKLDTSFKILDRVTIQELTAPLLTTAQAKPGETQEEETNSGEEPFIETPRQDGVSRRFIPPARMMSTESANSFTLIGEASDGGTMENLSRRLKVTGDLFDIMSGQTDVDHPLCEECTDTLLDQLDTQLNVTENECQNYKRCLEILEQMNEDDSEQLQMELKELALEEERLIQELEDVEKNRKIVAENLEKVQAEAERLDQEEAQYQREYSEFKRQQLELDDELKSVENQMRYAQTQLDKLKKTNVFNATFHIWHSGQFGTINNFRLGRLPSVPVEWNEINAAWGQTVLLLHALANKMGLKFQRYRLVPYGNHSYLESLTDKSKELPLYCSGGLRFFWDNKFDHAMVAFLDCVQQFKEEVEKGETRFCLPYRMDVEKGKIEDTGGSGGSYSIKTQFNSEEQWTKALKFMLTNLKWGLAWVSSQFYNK
Sequence of UniProt Q53FZ2 (Q53FZ2 whole entry, looked up): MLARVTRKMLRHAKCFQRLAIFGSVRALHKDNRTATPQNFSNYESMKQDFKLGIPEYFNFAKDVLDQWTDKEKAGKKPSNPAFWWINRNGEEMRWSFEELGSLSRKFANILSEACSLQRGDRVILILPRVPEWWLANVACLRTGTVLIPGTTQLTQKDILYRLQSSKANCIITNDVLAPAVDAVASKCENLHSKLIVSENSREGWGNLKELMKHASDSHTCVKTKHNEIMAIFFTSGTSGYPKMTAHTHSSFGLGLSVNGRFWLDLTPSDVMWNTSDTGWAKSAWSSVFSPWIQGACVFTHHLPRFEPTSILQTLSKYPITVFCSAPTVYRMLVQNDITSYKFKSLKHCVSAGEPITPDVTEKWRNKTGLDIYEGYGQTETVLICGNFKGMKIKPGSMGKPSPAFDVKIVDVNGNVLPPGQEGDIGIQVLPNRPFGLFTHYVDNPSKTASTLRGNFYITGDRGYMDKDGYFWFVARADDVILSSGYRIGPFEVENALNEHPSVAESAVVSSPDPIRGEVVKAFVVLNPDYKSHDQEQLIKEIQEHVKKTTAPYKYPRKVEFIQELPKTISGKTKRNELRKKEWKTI
Sequence of UniProt Q8NFV4 (Q8NFV4 whole entry, looked up): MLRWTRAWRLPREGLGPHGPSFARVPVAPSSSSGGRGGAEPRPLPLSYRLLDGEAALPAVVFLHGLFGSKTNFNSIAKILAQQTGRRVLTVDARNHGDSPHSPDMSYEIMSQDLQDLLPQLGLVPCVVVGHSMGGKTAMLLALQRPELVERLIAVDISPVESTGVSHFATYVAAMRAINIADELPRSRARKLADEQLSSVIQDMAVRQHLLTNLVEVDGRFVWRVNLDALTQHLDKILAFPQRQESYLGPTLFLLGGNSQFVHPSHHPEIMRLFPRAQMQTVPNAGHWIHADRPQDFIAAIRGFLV
Sequence of UniProt Q5JTZ9 (Q5JTZ9 whole entry, looked up): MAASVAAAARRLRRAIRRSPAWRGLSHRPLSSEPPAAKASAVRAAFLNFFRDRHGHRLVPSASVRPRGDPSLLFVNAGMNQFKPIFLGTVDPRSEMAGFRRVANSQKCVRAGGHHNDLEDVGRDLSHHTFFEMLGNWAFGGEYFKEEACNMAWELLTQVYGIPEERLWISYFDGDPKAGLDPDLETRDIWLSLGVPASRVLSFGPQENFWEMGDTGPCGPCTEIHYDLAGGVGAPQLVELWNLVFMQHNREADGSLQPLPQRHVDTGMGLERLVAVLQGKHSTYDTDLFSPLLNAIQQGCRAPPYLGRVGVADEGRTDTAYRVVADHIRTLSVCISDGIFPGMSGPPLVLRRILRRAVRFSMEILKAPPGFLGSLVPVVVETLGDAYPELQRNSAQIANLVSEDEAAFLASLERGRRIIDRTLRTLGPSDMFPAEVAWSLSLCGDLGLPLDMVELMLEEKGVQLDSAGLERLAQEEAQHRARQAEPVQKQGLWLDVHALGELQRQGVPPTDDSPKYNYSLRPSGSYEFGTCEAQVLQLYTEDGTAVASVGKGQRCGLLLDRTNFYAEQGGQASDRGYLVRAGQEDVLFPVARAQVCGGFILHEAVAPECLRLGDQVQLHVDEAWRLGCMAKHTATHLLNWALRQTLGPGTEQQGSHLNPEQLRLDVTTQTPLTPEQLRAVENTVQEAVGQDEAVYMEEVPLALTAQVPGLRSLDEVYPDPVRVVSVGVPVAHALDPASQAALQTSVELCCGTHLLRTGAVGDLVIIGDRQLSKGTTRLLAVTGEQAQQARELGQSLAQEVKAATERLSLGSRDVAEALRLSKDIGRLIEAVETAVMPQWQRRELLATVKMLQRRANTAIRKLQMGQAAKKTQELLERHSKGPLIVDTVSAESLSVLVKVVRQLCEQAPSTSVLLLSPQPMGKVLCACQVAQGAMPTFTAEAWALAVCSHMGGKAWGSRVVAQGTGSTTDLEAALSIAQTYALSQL
Sequence of UniProt Q9UJX6 (Q9UJX6 whole entry, looked up): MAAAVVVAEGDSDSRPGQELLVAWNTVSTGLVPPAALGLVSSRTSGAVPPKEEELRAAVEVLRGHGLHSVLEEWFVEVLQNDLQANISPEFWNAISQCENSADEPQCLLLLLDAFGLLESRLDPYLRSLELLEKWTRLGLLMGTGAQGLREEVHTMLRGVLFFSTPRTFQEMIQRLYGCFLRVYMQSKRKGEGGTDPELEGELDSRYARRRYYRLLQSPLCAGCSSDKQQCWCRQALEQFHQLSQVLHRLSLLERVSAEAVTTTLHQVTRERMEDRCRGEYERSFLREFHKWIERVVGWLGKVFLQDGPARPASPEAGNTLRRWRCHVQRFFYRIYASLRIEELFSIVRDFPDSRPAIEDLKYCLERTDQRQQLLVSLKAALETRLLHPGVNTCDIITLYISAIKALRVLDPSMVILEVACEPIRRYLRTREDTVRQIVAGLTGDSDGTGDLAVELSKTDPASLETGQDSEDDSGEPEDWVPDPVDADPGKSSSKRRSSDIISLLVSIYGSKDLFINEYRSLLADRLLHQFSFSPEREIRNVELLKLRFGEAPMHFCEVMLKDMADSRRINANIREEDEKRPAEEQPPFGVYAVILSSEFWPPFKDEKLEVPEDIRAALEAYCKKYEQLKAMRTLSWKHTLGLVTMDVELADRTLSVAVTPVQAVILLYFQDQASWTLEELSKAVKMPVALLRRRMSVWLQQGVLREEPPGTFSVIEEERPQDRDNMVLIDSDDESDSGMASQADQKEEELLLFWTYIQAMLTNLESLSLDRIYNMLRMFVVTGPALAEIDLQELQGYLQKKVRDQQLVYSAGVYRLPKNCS
Sequence of UniProt Q9Y487 (Q9Y487 whole entry, looked up): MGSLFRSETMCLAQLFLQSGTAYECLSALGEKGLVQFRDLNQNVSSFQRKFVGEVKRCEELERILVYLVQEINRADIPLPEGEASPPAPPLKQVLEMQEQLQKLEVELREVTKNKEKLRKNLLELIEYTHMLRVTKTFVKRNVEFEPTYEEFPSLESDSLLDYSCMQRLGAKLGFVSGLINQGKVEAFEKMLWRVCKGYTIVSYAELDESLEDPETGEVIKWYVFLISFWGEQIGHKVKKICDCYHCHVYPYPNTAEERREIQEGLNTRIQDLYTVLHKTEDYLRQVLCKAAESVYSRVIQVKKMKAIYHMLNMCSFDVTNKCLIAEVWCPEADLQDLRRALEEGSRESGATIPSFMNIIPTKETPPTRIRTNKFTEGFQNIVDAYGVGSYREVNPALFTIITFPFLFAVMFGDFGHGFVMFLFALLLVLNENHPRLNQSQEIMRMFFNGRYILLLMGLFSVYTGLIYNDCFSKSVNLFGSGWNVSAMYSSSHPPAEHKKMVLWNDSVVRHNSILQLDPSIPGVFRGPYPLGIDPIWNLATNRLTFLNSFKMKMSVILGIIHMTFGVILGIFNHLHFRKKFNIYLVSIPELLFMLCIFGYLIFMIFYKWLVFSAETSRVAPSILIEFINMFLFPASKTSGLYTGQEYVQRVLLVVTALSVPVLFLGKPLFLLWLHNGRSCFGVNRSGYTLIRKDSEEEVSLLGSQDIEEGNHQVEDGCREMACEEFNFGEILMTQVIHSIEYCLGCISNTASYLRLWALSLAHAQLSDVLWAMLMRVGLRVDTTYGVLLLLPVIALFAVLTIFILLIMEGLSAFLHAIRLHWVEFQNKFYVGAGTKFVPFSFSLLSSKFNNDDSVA
Sequence of UniProt P24666 (P24666 whole entry, looked up): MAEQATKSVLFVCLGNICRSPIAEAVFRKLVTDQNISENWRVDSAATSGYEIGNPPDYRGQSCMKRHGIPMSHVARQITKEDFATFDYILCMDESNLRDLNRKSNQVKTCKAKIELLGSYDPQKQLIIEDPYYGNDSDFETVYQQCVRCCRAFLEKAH
Sequence of UniProt O95870 (O95870 whole entry, looked up): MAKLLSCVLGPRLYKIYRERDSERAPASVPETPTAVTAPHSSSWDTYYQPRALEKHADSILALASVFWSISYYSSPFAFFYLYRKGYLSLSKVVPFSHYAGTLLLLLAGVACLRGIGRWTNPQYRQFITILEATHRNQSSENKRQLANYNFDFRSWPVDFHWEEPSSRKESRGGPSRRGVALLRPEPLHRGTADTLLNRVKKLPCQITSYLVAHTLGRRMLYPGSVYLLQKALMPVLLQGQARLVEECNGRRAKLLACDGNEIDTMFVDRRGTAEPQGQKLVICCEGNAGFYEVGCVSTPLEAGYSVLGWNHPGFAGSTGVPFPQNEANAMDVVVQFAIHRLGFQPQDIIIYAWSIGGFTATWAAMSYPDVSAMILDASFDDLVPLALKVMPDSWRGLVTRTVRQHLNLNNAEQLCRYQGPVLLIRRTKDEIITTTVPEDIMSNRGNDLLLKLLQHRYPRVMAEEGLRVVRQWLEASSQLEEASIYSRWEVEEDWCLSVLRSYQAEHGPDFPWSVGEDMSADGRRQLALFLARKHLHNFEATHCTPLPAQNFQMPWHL
Sequence of UniProt Q9BR61 (Q9BR61 whole entry, looked up): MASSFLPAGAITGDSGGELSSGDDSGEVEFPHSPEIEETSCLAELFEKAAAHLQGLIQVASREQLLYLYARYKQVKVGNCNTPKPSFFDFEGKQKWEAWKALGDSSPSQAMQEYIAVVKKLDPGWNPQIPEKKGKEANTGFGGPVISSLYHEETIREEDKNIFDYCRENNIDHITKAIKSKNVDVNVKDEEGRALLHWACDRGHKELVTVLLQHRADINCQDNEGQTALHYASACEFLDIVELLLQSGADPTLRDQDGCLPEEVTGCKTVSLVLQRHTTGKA

Target	log2 fold change (erlotinib)	log2 fold change [1]	log2 fold change [2]	log2 fold change [3]	log2 fold change [4]	log2 fold change [5]	log2 fold change [6]	log2 fold change [7]	log2 fold change [8]	log2 fold change [9]	log2 fold change (IRAK-1-4 Inhibitor I)	log2 fold change (ibrutinib)	log2 fold change [10]	log2 fold change (ralimetinib)	log2 fold change [11]	log2 fold change [12]	log2 fold change [13]	log2 fold change (pinometostat)	log2 fold change [14]	log2 fold change [15]
ACP1 isoform 2 (UniProt P24666)	0.072	0.011	0.038	0.024	0.029	-0.008	-0.018	0	0.004	-0.039	-0.082	-0.028	-0.013	0.009	-0.264 (active)	-0.109	-0.039	0.073	-0.061	-0.296 (active)
ATR (UniProt Q13535)	0.014	-0.011	-0.039	0.018	0.02	0.02	-0.017	0.086	-0.029	0.046	0.093	0.031	0.021	-0.03	-0.077	0.046	0.037	0.101	0.002	0.109
ACSM3 (UniProt Q53FZ2)	0.078	0.01	0.076	-0.235	0.088	-0.009	-0.078	-0.072	0.009	0.01	0	-0.021	-0.11	-0.003	-0.397 (active)	-0.155	-0.086	0.046	-0.001	0.041
ALG14 (UniProt Q96F25)	0.111	0.018	-0.128	-0.085	0.084	0.088	0.053	0.002	-0.061	0.014	0.007	0.104	-0.157	-0.12	-0.115	-0.098	0.093	0.038	0.002	0.195
AGPAT3 isoform 3 (UniProt Q9NRZ7)	0.009	-0.008	0.028	-0.009	0.028	0.12	0.04	0.006	0	0.067	0.012	0	-0.024	-0.02	-0.001	-0.071	-0.001	0.034	-0.011	0.03
BZW1 isoform 3 (UniProt Q7L1Q6)	0.049	0.176	-0.001	-0.088	0.054	0.019	0.042	0.039	-0.059	-0.101	-0.118	-0.123	0.005	0.049	-0.296	-0.422 (active)	0.007	0.123	0.006	0.068
ABHD16A (UniProt O95870)	-0.036	0.02	-0.048	0.161	0.208	-0.094	0.036	0.009	-0.005	0.023	-0.039	0.043	-0.026	0.047	0.361 (active)	0.656 (active)	0.064	-0.009	-0.064	0.012
AARS2 (UniProt Q5JTZ9)	0.148	-0.035	0.058	-0.019	0.083	0.011	0.025	0.021	-0.003	0.021	0	-0.025	-0.025	-0.011	-0.099	-0.15	-0.013	0.006	0.002	0.048
BECN1 (UniProt Q14457)	-0.007	-0.035	0.043	-0.042	-0.001	0.085	-0.043	0.008	0.002	-0.042	-0.003	-0.018	0.003	-0.004	-0.011	-0.031	-0.015	-0.032	-0.058	0.084
ADD2 (UniProt P35612)	0.008	-0.011	0.025	0.004	-0.004	0.022	0.012	-0.005	0.004	0.016	0.04	0.009	-0.172	-0.021	-0.004	0.042	-0.024	-0.015	0.01	0.029
ACBD6 (UniProt Q9BR61)	0.056	-0.031	0.134	0.108	0.007	0.011	-0.078	0.073	-0.186	-0.216	-0.072	0.009	0.477 (active)	-0.169	-0.068	0.173	0.159	0.008	0.023	0.074
ATP1A4 (UniProt Q13733)	-0.076	0.033	0.183	0.046	-0.051	0.063	-0.003	-0.112	-0.009	-0.015	0.002	-0.013	0.032	-0.025	-0.025	0.121	-0.033	-0.017	0.016	0.03
ABHD11 (UniProt Q8NFV4)	0.03	-0.041	0.078	-0.033	0.113	-0.067	0.045	0.043	-0.079	0.01	-0.031	0.031	-0.007	-0.123	-0.006	-0.043	0.068	-0.027	-0.016	0.026
BAIAP2 (UniProt Q9UQB8)	0.033	0.089	0.012	-0.008	0.018	0.017	0.014	-0.063	-0.101	-0.016	-0.016	-0.032	-0.265 (active)	-0.034	-0.033	-0.056	0.062	0	0.001	0.041
ANAPC2 (UniProt Q9UJX6)	-0.028	0.064	-0.002	0.018	0.002	0.144	-0.029	0.022	-0.033	-0.022	0.018	-0.045	0.005	0.011	-0.025	-0.083	0.055	0.078	-0.044	-0.051
ATP6V0A2 (UniProt Q9Y487)	-0.009	0	-0.045	0.031	-0.025	0.031	0.024	0.041	-0.016	0.002	-0.006	-0.026	-0.017	0.057	-0.01	-0.297 (active)	0.049	0.054	0.008	0.003
